Screening data as filed in PubChem BioAssay.
Hits are enriched below; roughly 7.3% of the tested compounds scored in any of these assays.
HCV inh – qHTS Assay for Inhibitors of Hepatitis C Virus (HCV); Huh7.5.1 HCVcc-Cre infection, luciferase reporter, 44 h; Potency, µM (series often up to 41.8 µM), usual class: inhibitors; 340,000 tested, 3.4% active; active = well fitted inhibition curve with a large enough effect; inconclusive = small, poorly fitted or top-dose-only effect, or another doubt; inactive = no such curve, though single readings can be large or run the other way
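Infectious HCV cell culture screen: compound-treated cells (1,000/well, pre-plated 4 h) are infected with HCVcc-Cre at roughly 0.5 moi and grown 44 h. Infection is quantified by luciferase signal after 15 min substrate incubation at room temperature.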
HCMV inh – qHTS Assay for inhibitors of the human cytomegalovirus (HCMV) | HFF cells, HCMV-luciferase reporter, 72 h; hits give low values | activity change, negative = inhibition, % at 57.5 µM | 410,000 tested, 4.5% active; in the data active = activity change below about -60%; inconclusive = no clear call, values can overlap the other calls; inactive = above about -39%
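Luciferase read-out from HCMV-luciferase-infected HFFs (MOI 1 PFU/cell) 72 h post infection at 37C; compounds added after 16 h cell attachment; activity normalized between buffer-only basal and Salinomycin (10uM) inhibitor controls.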
VACV mCherry inh – qHTS for Stage-Specific Inhibitors of Vaccinia Orthopoxvirus: mCherry Reporter Primary qHTS; 310,000 tested, 0.63% active; AID 720579, 2013; Potency, µM (series often up to 36.5 µM), usual class: inhibitors; Vaccinia virus mCherry reporter infection, fluorescence; calls by dose curve; tested in A549 cells; note: nearly all actives have a fitted effect of over 35% in size
VACV Venus inh – qHTS for Stage-Specific Inhibitors of Vaccinia Orthopoxvirus: Venus Reporter Primary qHTS. 330,000 tested, 0.46% active. Potency, µM (highest dose often 36.5 µM), usual class: inhibitors. Vaccinia virus Venus reporter expression, fluorescence; calls by dose curve; tested in A549 cells; note: nearly all actives have a fitted effect of over 30% in size
FMDV antiviral – High Throughput Screening for Foot and Mouth Disease Virus Antivirals. Potency, µM (titrated, usually from 57.9 µM), most hits filed as inhibitors. 410,000 tested, 1.2% active. FMDV antiviral cell-based qHTS; calls by dose curve; tested in HEK293T cells; note: read-out not given here; nearly all actives have a fitted effect of over 45% in size
Hits are given with their value; i = inactive; ? = inconclusive; nt = no result shown; ! = not confirmed by another sample; [ ] = dose if it differs, or a comment.

SMILES	HCV inh	HCMV inh	VACV mCherry inh	VACV Venus inh	FMDV antiviral
O=c1c2cc(Br)ccc2[nH]c(=S)n1Cc1ccccn1	i	i	i	i	i
Fc1ccc(-c2csc(=Nc3cccc(C(F)(F)F)c3)n2Cc2ccc3c(c2)OCO3)cc1	nt	i	i	i	?
c1ccc(CSc2nnc(-c3ccncc3)o2)cc1	i	-73	nt	nt	i
COc1ccccc1NC(=O)CCn1nc(-c2ccccc2)c2ccccc2c1=O	nt	i	i	i	i
Cc1cccc(NS(=O)(=O)c2ccc(NC(=O)CN(c3cc([N+](=O)[O-])ccc3C)S(C)(=O)=O)cc2)c1	?	i	?	?	?
CCCCCCCn1ccc(O)c(CC(=O)OC)c1=O	i	i	i	i	i
C/C(=N/Oc1nc(C)cc(C)n1)c1ccc(Cl)cc1Cl	i	-61.1	nt	i	?
COCCCN1C(=O)C(CC(=O)NC2CCCCC2)CC(C(=O)N2CCCCCC2)=C1C (centres undefined)	nt	i	nt	nt	nt
COc1ccc2sc(-c3ccc(N(C)C)cc3)c(C#CC(C)(C)O)c2c1	3.2µM	i	i	?	i
O=C(COc1ccc(Cl)cc1Cl)N/N=C/c1ccc(OC2OC(CO)C(O)C(O)C2O)cc1 (centres undefined)	i	-79	nt	nt	i
CN(C)C(=O)C#Cc1ccccc1	i	i	i	i	i
ClC1=C(Cl)C(Cl)=C(Cl)C1=C/C=C/c1ccccc1	8.9µM	?	nt	nt	?
CCOC(=O)N1CCC(NC(=O)CSCc2nc(-c3ccc(OC)c(OC)c3)oc2C)CC1	i	i	nt	nt	i
O=[N+]([O-])c1ccc(N2CCN(S(=O)(=O)c3ccccc3)CC2)cc1NCc1cccnc1	i	i	nt	17.8µM	?
COc1ccc(-c2cc(-c3ccccc3)c(C#N)c(S(C)=O)n2)cc1 (centres undefined)	22.4µM	-98.9	nt	nt	?
N#CC1=C(SCC(=O)NC23CC4CC(CC(C4)C2)C3)NC(=O)C(C#N)C12CCCCC2 (centres undefined)	?	-66	10µM	13µM	?
COc1ccccc1Nc1nn2c(=O)c3ccc(C(=O)NCc4ccc(F)cc4)cc3nc2s1	nt	-90	13µM	?	?
CCOC(=O)c1ccccc1NC(=O)Cn1c(=O)n(CCC(=O)NCc2ccccc2OC)c(=O)c2ccccc21	nt	i	i	i	i
CC(C)c1ccc(NC(=O)C2(C)Cc3c(-c4ccc5c(c4)OCO5)ccnc3O2)cc1 (centres undefined)	nt	i	i	i	i
O=C(CSC1=Nc2ccccc2C2=NC(Cc3ccccc3)C(=O)N12)Nc1cccc(Cl)c1 (centres undefined)	nt	-72	?	i	i
Cc1ccc(-c2ccc(/C=N\NC(=O)c3cc4c(ccc5ccccc54)o3)o2)cc1[N+](=O)[O-]	?	-95.0	nt	i	i
CS(=O)(=O)Nc1cccc(C2=NN(C(=O)CCC(=O)O)C(c3cccs3)C2)c1 (centres undefined)	i	i	nt	nt	i
CC(C(=O)Nc1ccc(C#N)cc1)N1CCN(C(=O)C2CC2)CC1 (centres undefined)	i	i	i	i	i
Cc1ccccc1S(=O)(=O)Cc1ccc(C(=O)N2CCN(c3ccccc3F)CC2)o1	10µM	i	i	i	?
Cc1[nH]c2ccc3ccccc3c2c(=O)c1C/C=C/Cl	?	-89	?	i	i
SMILES	HCV inh	HCMV inh	VACV mCherry inh	VACV Venus inh	FMDV antiviral
Cc1ccc(NC(=O)c2ccc3c(c2)CCN3S(C)(=O)=O)cc1C	11µM	i	i	i	i
O=S(=O)(c1ccc(Cl)cc1)c1cnc(-c2cccnc2)nc1-c1ccccc1	i	i	nt	nt	i
COc1ccc(Sc2ccc(-c3nc4cnccn4c3NC3CCCCC3)cc2OC)cc1	i	i	?	11µM	?
O=C1N[C@@H](Cc2ccccc2)C(=O)N2CCC[C@@H]12	i	i	i	i	i
CCc1ccc(CNC(=O)c2c(C)oc3ncnc(N4CCOCC4)c23)cc1	nt	-61	i	i	?
O=[N+]([O-])c1ccc(N/N=C/c2cccnc2)cc1	11µM	i	i	i	i
Cc1ccc(OC(F)F)c(NC(=O)Nc2cccc(C(F)(F)F)c2)c1	10µM	-99	nt	nt	?
Cc1nn(S(=O)(=O)c2ccccc2)c(C)c1Sc1ccc([N+](=O)[O-])cc1	i	-85	i	i	nt
Cc1cc(/C=C(/C#N)c2nc3ccccc3[nH]2)c(C)n1-c1cc(C(=O)O)cc(C(=O)O)c1	i	i	i	i	i
CC12CCC(=O)N1C(C(=O)Nc1cc(C(F)(F)F)ccc1N1CCCCC1)CS2 (centres undefined)	3.5µM	i	i	?	i
O=C(Nc1nc(-c2cc(Cl)sc2Cl)cs1)c1ccc(Br)s1	?	i	i	i	i
CCC(=O)N1c2ccc(S(=O)(=O)CCC(=O)N3CCN(c4ccc(F)cc4)CC3)cc2CC1C (centres undefined)	nt	i	i	i	?
CCN(C(=O)c1cnc(NC(C)C)cc1C(F)(F)F)c1ccc(Cl)cc1Cl	10µM	i	i[7.34 µM]	i[7.34 µM]	i
COc1ccccc1N1CCN(C(=O)c2cccc3c(=O)c(C)c(-c4ccccc4)oc23)CC1	?	-66	i	i	i
COc1cc(S(=O)(=O)N2CCC(O)(c3cccc(C(F)(F)F)c3)CC2)ccc1-n1cnnn1	1.6µM!	i	i	i	nt
O=C(c1ccc(S(=O)(=O)Cc2ccccc2F)c([N+](=O)[O-])c1)N1CCCC1	i	i	i	i	?
NS(=O)(=O)c1ccc(-c2ccc(C=C3C(=O)NC(=O)NC3=O)o2)cc1	i	i	i	i	i
Cc1ccc(S(=O)(=O)N[C@H](C(=O)OCC(=O)N2N=C(c3ccc(Cl)cc3)CC2c2ccco2)C(C)C)cc1 (some centres undefined)	13µM	i	?	?	i
CCSc1nc(C2CC2)cc(-c2ccco2)c1C#N	?	i	nt	i	i
CCc1ccc(NC(=O)COC(=O)c2ccccc2OCC(=O)N(C)C)cc1	nt	nt	i	i	nt
CCOC(=O)c1c(-c2ccc(OC)c(OC)c2)csc1NC(=O)c1ccc(C)cc1	nt	i	i	i	i
CS(=O)(=O)Nc1ccc(C2=NN(C(=O)CCCC(=O)O)C(c3cccs3)C2)cc1 (centres undefined)	i	-84	i	i	i
Cc1ccc(CNC(=O)Cn2c(SCC(=O)Nc3ccc(F)cc3)nc3ccccc32)cc1	nt	-93	i	i	i
COc1ccc(C)c2sc(NC(=O)CCS(=O)(=O)c3ccccc3)nc12	?	-89	?	?	i
Cc1occc1C(=O)N/N=C/c1cccnc1	i	i	i	i	i
COc1ccc(NC(=O)CC2C(=O)N(c3ccc(F)cc3)C(=O)N2Cc2ccco2)cc1 (centres undefined)	nt	i	i	i	i
COc1cccc(-c2cc3nc4c(c(NCC(C)(C)CN(C)C)n3n2)CCCC4)c1	?	-69.1	?	i	i
Cc1ccc(Cc2c(C)nc3c(-c4ccccc4)c(C)[nH]n3c2=O)cc1	nt	-73	?	?	?
COc1ccc(OC)c(S(=O)(=O)NCc2ccc3c(c2)CCN3C(=O)c2cccc(C)c2)c1	nt	-80	i	i	i
CC(=O)N1CCN(C(=O)OC2CC3CC2[C@H]2CCCCN2C3=O)CC1 (some centres undefined)	nt	i	i	i	i
